# About 2,100 (3.2%) of roughly 65,000 compounds showed an effect of 50% or more. The median lay at about -52%. This excerpt belongs to a sample that is enriched for strong results.
# Tested on: Plasmodium falciparum
# Assay: Screen against P. falciparum Asexual Blood Stage (ABS), at 5uM
# Format: functional, Dd2
# Conditions: tested at 5 uM
row,SMILES,INHIBITION
1,O=C(C1CC1)N1CC2(CCNCC2)c2cc(F)ccc21,13.7%
2,O=S(=O)(c1cccs1)N1CC[C@H]2[C@H]1CCN2CC1CC1,57.7%
3,CCC(Nc1nc(C)nc2onc(C)c12)c1nc(C)c(C)s1 (stereo not given),-38.1%
4,c1ncn(CC2CCCCN2Cc2cn3ccsc3n2)n1 (stereo not given),61.4%
5,COc1ccccc1C1(CNc2cn[nH]c(=O)c2Cl)CCOCC1,-28.1%
6,CS(=O)(=O)NCCCN1CCCC1c1ccsc1 (stereo not given),-73.1%
7,CN(C)C(C(=O)NCc1cc(C(C)(C)C)n[nH]1)c1ccc(F)cc1 (stereo not given),-1.64%
8,c1ccc(CC2CCN(Cc3ccnc(-c4cccnc4)n3)CC2)cc1,-20%
9,NC(=O)[C@@H]1CCCN1C(=O)c1cn(C/C=C/c2ccccc2)nn1,-88.2%
10,CCOc1ccc(C(=O)CCC(=O)N(C)Cc2nc(C)c[nH]2)cc1C,-27.6%
11,Cc1c(C)n(Cc2ccncc2)c2nc3c(c(N)c12)CCCCC3,21%
12,O=C(NCCN1CCOCC1)c1ccnn1-c1ccc2ccccn12,-33.3%
13,CN(C)C1CCC2(CCN(Cc3nccn3C)CC2)c2ccccc21 (stereo not given),24.3%
14,CCc1noc(C2CCCCN2C(=O)c2ccccc2)n1 (stereo not given),-89.7%
15,CN(C)c1nc(N)nc(CN2CCCC2c2cccs2)n1 (stereo not given),52%
16,COCC1CCN(c2ccnc3ccsc23)C1 (stereo not given),45.4%
17,O=c1[nH]c(N2CCN(C3CC3)CC2)nc2c1cnn2-c1ccccc1,50.1%
18,CN(C)CCCn1ccc(-c2cccc(-c3cncnc3)c2)n1,14.5%
19,CC(=O)N1CCC2(C1)c1ccccc1S(=O)(=O)N2C (stereo not given),-56.8%
20,Cc1nc(CN(C)C2CCN(Cc3c(C)noc3C)C2)no1 (stereo not given),-19.4%
21,O=C(Cc1ccon1)N1CCN(c2ccc(F)cc2Cl)CC1,-28.3%
22,N#Cc1ccc(CN2CCCC3(Cc4ccccc4CNC3=O)C2)cc1 (stereo not given),10.7%
23,CCCc1noc(CN2CCN(CCO)CC2)n1,50.5%
24,CC(C)c1cc(NC(=O)CNC2CCc3ncnn3C2)on1 (stereo not given),-54%
25,CN(Cc1noc(C(C)(C)C)n1)Cc1ccccc1N1CCCC1,16.2%
26,Cc1nc(CN2CCN(C3CCOC3)Cc3cccnc32)cs1 (stereo not given),-78.6%
27,COc1ccc(C[C@H]2CN(C(=O)C3CC3)CC[C@H]2OC)cc1,35.6%

row,SMILES,INHIBITION
1,Cn1cccc1C(=O)NCc1ccnc(C2CCCOC2)n1 (stereo not given),-162%
2,O=C1NC(c2ccccc2)=N[C@@]12CC[C@@H]1CN(Cc3ccoc3)C[C@@H]12,59.6%
3,O=C(C1CCCCC1)N1CCC2(CCCN2CC2CC2)CC1,-19.9%
4,CC(C)Cc1ncc2c(n1)CN(c1nc3ccccc3cc1CO)C2,-50%
5,Cc1ccc(NC(=O)CC2Cn3ncnc3NC2=O)cc1C (stereo not given),-65.7%
6,Cc1ccc(N2CCC3(CC2)CCN(C2CCOCC2)CC3)nn1,-77.4%
7,CC1=N[C@@]2(CC[C@@H]3CN(Cc4ccc(C)cc4)C[C@@H]32)C(=O)N1CC1CC1,30.2%
8,COCCN1CCOCC12CCN(c1nccs1)CC2,-151%
9,O=C(NCC1CCS(=O)(=O)C1)N1CCN(c2cnccn2)CC1 (stereo not given),-123%
10,Cc1cccc(N2CCN(C(=O)Nc3cnn(CC(N)=O)c3)CC2)c1,-67.3%
11,CN1CC2(CCN(CC3CC3)CC2)COc2ccccc2S1(=O)=O,52.5%
12,Cc1cccc(CN2CCc3nnc(CN4CCCC4=O)n3CC2)n1,-48.8%
13,CC(=O)N1CCO[C@@H]2CN(Cc3ccccc3F)C[C@@H]2C1,-77.7%
14,COc1ccc(C(C)NCc2c[nH]nc2C)cc1Br (stereo not given),20.5%
15,O=C(NCc1cccnc1)[C@@H]1C[C@H]2[C@H](CCN2c2ncccn2)O1,-112%
16,OCC1CCCCN1CCn1ccnc1-c1nc2ccccc2[nH]1 (stereo not given),13.2%
17,CN1CCC(N(Cc2ccco2)S(=O)(=O)c2ccc(Cl)cc2)CC1,56.8%
18,c1cnc(N2CCC3(CCN(CC4CCOC4)CC3)C2)nc1 (stereo not given),-14.7%
19,O=S(=O)(NCC1(O)CCOc2ccccc21)c1ccc(Br)s1 (stereo not given),59.2%
20,COc1ccc(C(=O)N2Cc3cc(C)ccc3OCC2CN(C)C)cc1 (stereo not given),17.9%
21,Cc1cc(N2CCC(Cc3ccccc3)CC2)nc(-c2ccncc2)n1,-64.9%
22,O=C(C(CNCc1cccs1)c1ccccc1)N1CCOCC1 (stereo not given),7.93%
23,Cc1cccc(N2CC[C@H]3[C@H](CO[C@@H]3CN(C)Cc3ccco3)C2)n1,7.29%
24,CC(c1ccc(Cl)cc1)N1CCN(CCS(C)(=O)=O)CC1 (stereo not given),-38.8%
25,Cc1cc(C(=O)NC2CCCc3c2cnn3-c2cccc(C)c2C)[nH]n1 (stereo not given),-1.74%
26,O=C(O)[C@@H]1CN(C(=O)Cc2ccccc2Cl)C[C@H]1C1CC1,-94%
27,N[C@H]1CN(C(=O)c2ccc(Cl)cc2O)C[C@@H]1C1CC1,33%

row,SMILES,INHIBITION
1,Cc1ncsc1C(=O)NC1CCN(Cc2ccc(C(F)(F)F)cc2)CC1,-104%
2,CC(O)CN1CCN(Cc2csc(-c3ncccn3)n2)CC1 (stereo not given),-107%
3,Cc1cccc(C(=O)N2CCC[C@]3(C[C@@H](OCC4CC4)CO3)C2)n1,-156%
4,CC(Cn1cccn1)NC(=O)NCc1ccc(OC2CCCC2)nc1 (stereo not given),-90.4%
5,Cc1ccoc1CNCc1nnc2n1CC(C(F)(F)F)CC2 (stereo not given),-13.5%
6,Cc1cccc(-c2noc(Cn3nc(C(N)=O)ccc3=O)n2)c1,-165%
7,O=C(c1cnc2[nH]c(=O)[nH]c(=O)c2c1)N1CCCC1C1CCCCC1 (stereo not given),0.342%
8,c1ccc(C[C@H]2CN(Cc3nccs3)CC[C@H]2OCC2CC2)cc1,40.9%
9,CC1CCCN(C(=O)c2ccc(N(C)Cc3cnn(C)c3)nc2)C1 (stereo not given),-222%
10,Cc1ccc2c(c1)C1(CCNCC1)CN2C(=O)C(C)C,32.6%
11,Cc1noc(C)c1CN1CCCCC1CCc1ccc(O)cc1 (stereo not given),51.5%
12,CC(C)CN1C(=O)C2(CCN(CC3CCOCC3)C2)c2ccccc21 (stereo not given),39.6%
13,CC(=O)N1CCN(CC(C)(O)c2cccc(C(F)(F)F)c2)CC1 (stereo not given),-10.4%
14,COc1ncccc1CNC(=O)c1ccco1,-16.5%
15,O=C(NCc1cccnc1-n1cncn1)c1ccncc1,-55.2%
16,CC1(C(=O)NCc2cccc(C(F)(F)F)c2)CCOCC1,-26.5%
17,CN1CCCCC1c1ncc2c(n1)CCN(Cc1ccccc1Cl)C2 (stereo not given),41.5%
18,O=C(Nc1nc2c(s1)CNCC2)C1CC1,-117%
19,Cc1noc([C@@H]2C[C@H]3OCC[C@H]3N(Cc3cc(C)c(C)o3)C2)n1,-151%
20,Cc1cc2n(n1)CC(CNCc1ccc(-n3cccn3)cc1)CN2 (stereo not given),53.4%
21,O=C1COC2(CCN(CC3CC3)CC2)CN1c1ccsc1,-43%
22,CS(=O)(=O)NCCCN1CCCC1c1ccccc1 (stereo not given),-93.1%
23,Cc1cc(CN2CCOC(Cn3nc(C)cc3C)C2)on1 (stereo not given),46.7%
24,COc1ccc(C(=O)Nc2c(C(=O)N(C)C)nn(C)c2C)cc1,-64.8%
25,Cc1cnc(NCc2csc(C(C)C)n2)nc1-c1cnn(C)c1,-52.9%
26,CNC(=O)c1cn2cc(-c3ccccc3Cl)n(CC3CC3)c(=O)c2n1,54.7%
27,CN(Cc1ccccc1F)C(C(N)=O)c1ccccc1 (stereo not given),-90%

row,SMILES,INHIBITION
1,Cc1nnsc1CN1C[C@H]2CC[C@@H](C1)N(Cc1ccccc1)C2,-69.4%
2,c1ccc(Oc2ccc(OC34CCCN(CC3)C4)cc2)cc1 (stereo not given),40.7%
3,CC(NCC(=O)NCC(=O)Nc1ccc(F)cc1)c1cccs1 (stereo not given),-69.5%
4,COc1ccc(-n2ccc(C(=O)NCCN3CCCC(C)C3)n2)cc1 (stereo not given),7.72%
5,Cc1cc(-c2c[nH]nc2C2CCCCN2C(=O)c2ccccc2)on1 (stereo not given),-6.99%
6,Cc1ccccc1-c1cncc(C2CCN(C)CC2)n1,-69.9%
7,CCCc1cncnc1N1CCC(NCc2ccncc2)CC1,66.1%
8,CC(C)Oc1ncnc2c1CCN(Cc1ccco1)CC2,61.2%
9,Cc1ccc(N2CC[C@H](OCC3CC3)[C@@H]2Cc2cccnc2)nn1,-79.3%
10,CNc1cncc(C2CCN(C(=O)c3coc(C)n3)CC2)n1,-43%
11,COc1cn(CC(N)=O)c(CSc2nccc(C)n2)cc1=O,-34.1%
12,COCCN(Cc1sccc1C)C(=O)C1CCN(C(C)C)CC1,57.7%
13,COCCN1CCCC(c2nccnc2-c2cccc(Cl)c2)C1 (stereo not given),62.9%
14,Cc1oc(-c2cccc(F)c2F)nc1CN(C)CCO,-82.7%
15,NC(=O)c1ccccc1Oc1cccc(C2CCCNC2)n1 (stereo not given),55.8%
16,O=C(COc1ccc2c(c1)CCC2)NS(=O)(=O)c1cccnc1,51.8%
17,Cc1cc(C(=O)N2CCCC(n3cncn3)C2)on1 (stereo not given),-247%
18,CC(=O)N1CCCC1c1cccc(Cc2ccccc2F)n1 (stereo not given),-89.4%
19,O=S(=O)(c1ccc(Cl)s1)N1CCCn2ncnc21,-131%
20,Cc1cc2c(cc1Cl)C=CC1(CCN(CC(=O)N3CCOCC3)CC1)O2,67.6%
21,CN(C)c1ccc(C(=O)N2CCC(c3cc4ncccc4[nH]3)CC2)cc1,55.6%
22,CSc1nccc(N2CCC(NCc3nc(C)cc(C)n3)CC2)n1,-119%
23,Cc1ccccc1NC(=O)N1CCN(Cc2noc(C3CC3)n2)CC1,-69.4%
24,CC(C)(C)n1ncc2c1CCCC2NCc1ccc2c(c1)CCO2 (stereo not given),-0.776%

# Reference: ChEMBL document CHEMBL4513216, “Probing the Open Global Health Chemical Diversity Library for Multistage-Active Starting Points for Next-Generation Antimalarials” (ACS Infect Dis, 2020)
